Results as given in PubChem BioAssay (NCATS).
Where “and” joins values, the source holds several entries; their conditions need not be identical. Equal entries are not always repeated. Inconclusive results are not listed. Where a call stands in place of a potency, no number is given. Calls of active or inactive are those of the source. Unless noted, the call rests on the fitted dose curve.

What was measured:
[1] = biological target: DNA dC->dU-editing enzyme APOBEC-3G (Homo sapiens) (UniProt Q9HC16); assay: qHTS for inhibitors of Vif-A3G interactions: Validation (AID 588379; active means well fitted curve in the direction sought with a large enough effect; an effect the other way counts as inactive or inconclusive)
In short: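 Yellow fluorescence (Ex 488, Em 500-530) of Vif-coexpressing HeLa A3G-eYFP cells, scanned by Acumen cytometer, reports blocked A3G degradation. Cells plated at 700/well overnight at 37 deg C before compound addition, then a further overnight compound incubation at 37 deg C.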

[2] = biological target: Estrogen receptor (Homo sapiens) (UniProt P03372); assay: qHTS assay for small molecule agonists of estrogen receptor alpha signaling (AID 588514); further: nearly all actives have a fitted effect of over 70% in size; further: potency means the concentration at half of the fitted maximal effect
In short: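 Read-out: CCF4 fluorescence from a beta-lactamase reporter in ER-alpha-UAS-bla HEK 293 cells after 18 hrs of compound exposure at 37 C. Normalized to 20 nM 17-beta-estradiol (100%) and DMSO (0%).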

[3] = biological target: Glucocorticoid receptor (Homo sapiens) (UniProt P04150); assay: qHTS assay for small molecule agonists of glucocorticoid receptor signaling (AID 588532; active means well fitted curve in the direction sought with a large enough effect in the signal ratio, with a control signal flat; the % refers to the signal ratio); conditions: HeLa MMTV-bla, beta-lactamase ratio, agonist, 18 h; stronger effect = higher value; percent of dexamethasone control, DMSO zero
In short: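 Agonist-mode qHTS: GRE-driven beta-lactamase in HeLa cells exposed 18 h to titrated compounds (up to 92 uM), then CCF4 ratio read after 2 h at RT; Hill-fitted EC50, efficacy relative to 0.1 uM dexamethasone.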

[4] = biological target: Peroxisome proliferator-activated receptor gamma (Homo sapiens) (UniProt P37231); assay: qHTS assay for small molecule antagonists of peroxisome proliferator-activated receptor gamma signaling (AID 588537; active means well fitted inhibition curve with a large enough effect in the signal ratio, with a control signal flat, not every such curve was filed as active; the % refers to the signal ratio; further: potency means the concentration at half of the fitted maximal effect)
In short: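 Cell-based beta-lactamase assay; GW9662 served as the antagonist control. Stimulation used rosiglitazone, final 50 nM, 16 h, 37 C.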

[5] = biological target: Thyroid hormone receptor beta (Homo sapiens) (UniProt P10828); assay: qHTS assay for small molecule agonists of thyroid hormone receptor beta signaling (AID 588545)
In short: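 Compounds were tested as agonists in TR-UAS-bla-GripTite HEK 293 cells. After 18 hrs at 37 C, CCF4 substrate was added and fluorescence read after 2 hrs at room temperature.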

[6] = biological target: Estrogen receptor (Homo sapiens) (UniProt P03372); assay: qHTS assay for small molecule antagonists of estrogen receptor alpha signaling (AID 588513; active means well fitted curve in the direction sought with a large enough effect in the signal ratio, with a control signal flat, not every such curve was filed as active; the % refers to the signal ratio)
In short: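 Antagonist-mode qHTS in ER-alpha-UAS-bla HEK 293 cells: compound titration, 0.5nM estradiol for 18 h, CCF4 fluorescence, Hill-derived IC50.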

[7] = qHTS assay for small molecule antagonists of peroxisome proliferator-activated receptor delta signaling (AID 588535; active means well fitted inhibition curve with a large enough effect in the signal ratio, with a control signal flat, not every such curve was filed as active; the % refers to the signal ratio;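 on max response: cells co-treated with a PPAR-delta agonist as stimulator during compound exposure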); conditions: HEK293T PPARd-UAS-bla, beta-lactamase FRET ratio, 18 h; 460 nm channel
In short: (§1)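 Antagonist-mode qHTS using GeneBLAzer PPAR-delta-UAS-bla HEK293T cells; compound exposure 18 hrs at 37 C over a titration. Ratiometric CCF4 fluorescence at 460/530 nm; concentration-response points fitted to the Hill equation.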

[8] = biological target: Peroxisome proliferator-activated receptor delta (Homo sapiens) (UniProt Q03181); assay: as above
In short: as §1

[9] = biological target: Peroxisome proliferator-activated receptor gamma (Homo sapiens) (UniProt P37231); assay: qHTS assay for small molecule agonists of peroxisome proliferator-activated receptor gamma signaling (AID 588536; active means well fitted curve in the direction sought with a large enough effect in the signal ratio, with a control signal flat, not every such curve was filed as active; the % refers to the signal ratio)
In short: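 Cells were plated and held 6–6.5 h at 37 C, then compounds were added as a titration series. After a further 16 h, CCF4 dye was loaded for 2 h at room temperature and emission at 460/530 nm recorded.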

[10] = biological target: Vitamin D3 receptor (Homo sapiens) (UniProt P11473); assay: qHTS assay for small molecule antagonists of vitamin D receptor signaling (AID 588541);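 further: receptor activated by calcitriol during compound treatment; series mostly up to about 77 µM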
In short: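 Antagonist-mode beta-lactamase reporter assay: HEK293T VDR-UAS-bla cells were exposed to titrated compound alongside 1-alpha,25-dihydroxyvitamin D3 at 3 nM final for 16 h. Values were normalized to the 50 nM agonist control and DMSO basal, with IC50 and efficacy from Hill equation fits.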

[11] = biological target: Vitamin D3 receptor (Homo sapiens) (UniProt P11473); assay: qHTS assay for small molecule agonists of vitamin D receptor signaling (AID 588543)
In short: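 Measured: β-lactamase reporter activity (CCF4, 405 nm excitation, 460/530 nm emission) in HEK293T VDR-UAS-bla cells after 16 h compound exposure at 37 °C. Normalization against 50 nM 1α,25-dihydroxyvitamin D3 and DMSO; Hill-fit EC50.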

[12] = qHTS assay for small molecule agonists of retinoid X receptor alpha signaling (AID 588544); conditions: HEK293T RXRa-UAS-bla, beta-lactamase reporter, 18 h; 530 nm emission
[13] = biological target: Retinoic acid receptor RXR-alpha (Homo sapiens) (UniProt P19793); assay: as above
[14] = qHTS assay for small molecule antagonists of retinoid X receptor alpha signaling (AID 588546; active means well fitted inhibition curve with a large enough effect in the signal ratio, with a control signal flat, not every such curve was filed as active; the % refers to the signal ratio; further: potency means the concentration at half of the fitted maximal effect;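 on max response: cells stimulated with 9-cis-retinoic acid as agonist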); conditions: HEK293T RXRa-UAS-bla, beta-lactamase ratio, antagonist mode; measured here: W530 green channel, cytotoxicity proxy
In short: (§2)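 Beta-lactamase reporter inhibition, read as CCF4 fluorescence ratio (ex 405, em 460/530 nm) after 2 h at RT. HEK293T UAS-bla cells, 2500/well, were stimulated with 9-cis-RA at 500 or 100 nM final alongside test compound for 18 h at 37 C.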

[15] = biological target: Retinoic acid receptor RXR-alpha (Homo sapiens) (UniProt P19793); assay: as above; conditions: HEK293T RXRa-UAS-bla, beta-lactamase ratio, antagonist mode
In short: as §2

[16] = biological target: Glucocorticoid receptor (Homo sapiens) (UniProt P04150); assay: qHTS assay for small molecule antagonists of glucocorticoid receptor signaling (AID 588533; active means well fitted inhibition curve with a large enough effect in the signal ratio, with a control signal flat, not every such curve was filed as active; the % refers to the signal ratio;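 further: cells stimulated with 2 nM dexamethasone as agonist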; further: potency means the concentration at half of the fitted maximal effect)
In short: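 Antagonist-mode qHTS: compound titrations added to GRE-bla HeLa cells, then dexamethasone 2 nM final; 18 h, 37 C. CCF4 FRET fluorescence normalized to dexamethasone and DMSO; IC50 from Hill fit.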

[17] = biological target: Androgen receptor (Homo sapiens) (UniProt P10275); assay: qHTS assay for small molecule antagonists of androgen receptor signaling (AID 588516; active means well fitted curve in the direction sought with a large enough effect in the signal ratio, with a control signal flat, not every such curve was filed as active; the % refers to the signal ratio; further: potency means the concentration at half of the fitted maximal effect)
In short: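 Compounds tested in titration against 10 nM R1881 in AR-responsive bla reporter HEK 293 cells; CCF4 fluorescence (460/530 nm) after 16 h exposure gave IC50 and efficacy.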

[18] = qHTS for Inhibitors of ATXN expression: Validation (AID 588378; active means well fitted curve in the direction sought with a large enough effect; an effect the other way counts as inactive or inconclusive; further: nearly all actives have a fitted effect of over 75% in size; further: potency means the concentration at half of the fitted maximal effect)
In short: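 After a 2 h attachment and 24 h compound incubation, HEK293-ATXN2-FFLuc wells are read for fluorescence at 405 nm excitation/525 nm emission as a viability measure, then for Bright-Glo luminescence reflecting ATXN2 expression.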

[19] = biological target: Bile acid receptor (Homo sapiens) (UniProt Q96RI1); assay: qHTS assay for small molecule antagonists of farnesoid X receptor signaling (AID 588526)
In short: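 Beta-lactamase reporter antagonist mode: HEK293T FXR-UAS-bla cells, titrated compound, CDCA stimulation, 16 h 37 C, CCF4 dye 2 h RT. Data normalized to CDCA 50 uM and DMSO; Hill-fit IC50.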

[20] = biological target: Androgen receptor (Homo sapiens) (UniProt P10275); assay: qHTS assay for small molecule agonists of androgen receptor signaling (AID 588515; active means well fitted curve in the direction sought with a large enough effect in the signal ratio, with a control signal flat; the % refers to the signal ratio); conditions: AR-UAS-bla HEK293, beta-lactamase ratio, agonist 16 h; stronger effect = higher value
In short: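 Stimulation of an AR-responsive β-lactamase reporter in GripTite HEK293 cells was measured after 16 h compound exposure at 37 °C, via CCF4 fluorescence after 2 h RT. EC50 from Hill fits, normalized to R1881 at 30 nM.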

Thyroid hormone receptor beta (Homo sapiens), sequence (P10828 whole entry, looked up): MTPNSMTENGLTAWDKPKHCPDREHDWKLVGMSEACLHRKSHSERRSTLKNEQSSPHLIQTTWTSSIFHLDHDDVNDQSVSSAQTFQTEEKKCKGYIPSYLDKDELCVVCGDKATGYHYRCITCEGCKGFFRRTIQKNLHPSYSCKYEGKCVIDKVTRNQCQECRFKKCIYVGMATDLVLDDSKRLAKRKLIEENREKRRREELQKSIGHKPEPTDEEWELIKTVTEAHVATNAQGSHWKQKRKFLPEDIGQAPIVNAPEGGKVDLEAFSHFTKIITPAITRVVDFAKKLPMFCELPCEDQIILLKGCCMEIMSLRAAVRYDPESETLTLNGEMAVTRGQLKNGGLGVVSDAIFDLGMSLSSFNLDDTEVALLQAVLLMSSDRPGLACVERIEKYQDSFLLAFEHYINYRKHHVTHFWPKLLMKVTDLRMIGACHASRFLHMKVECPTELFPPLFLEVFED
DNA dC->dU-editing enzyme APOBEC-3G (Homo sapiens), sequence (Q9HC16 whole entry, looked up): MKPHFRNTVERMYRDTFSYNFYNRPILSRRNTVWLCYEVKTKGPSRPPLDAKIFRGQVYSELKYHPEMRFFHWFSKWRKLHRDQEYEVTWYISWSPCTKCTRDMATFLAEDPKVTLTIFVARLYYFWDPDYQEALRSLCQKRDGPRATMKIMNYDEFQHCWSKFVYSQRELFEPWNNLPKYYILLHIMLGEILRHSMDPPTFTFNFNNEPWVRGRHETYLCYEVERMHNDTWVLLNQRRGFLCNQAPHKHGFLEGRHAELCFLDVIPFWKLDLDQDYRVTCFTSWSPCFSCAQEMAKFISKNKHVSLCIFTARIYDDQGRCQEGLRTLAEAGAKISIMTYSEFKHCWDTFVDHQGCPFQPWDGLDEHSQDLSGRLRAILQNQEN
Vitamin D3 receptor (Homo sapiens), sequence (P11473 whole entry, looked up): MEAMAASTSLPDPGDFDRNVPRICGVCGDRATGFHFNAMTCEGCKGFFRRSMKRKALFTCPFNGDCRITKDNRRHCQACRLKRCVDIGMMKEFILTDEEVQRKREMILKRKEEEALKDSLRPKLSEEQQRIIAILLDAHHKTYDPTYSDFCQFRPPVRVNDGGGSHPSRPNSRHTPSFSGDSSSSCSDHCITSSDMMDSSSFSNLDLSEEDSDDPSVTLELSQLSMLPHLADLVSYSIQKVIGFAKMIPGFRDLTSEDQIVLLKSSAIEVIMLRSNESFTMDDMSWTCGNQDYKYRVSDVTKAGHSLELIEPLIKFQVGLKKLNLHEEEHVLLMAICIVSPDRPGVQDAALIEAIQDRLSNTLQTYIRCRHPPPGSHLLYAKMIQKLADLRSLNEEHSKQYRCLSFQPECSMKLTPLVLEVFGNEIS
Estrogen receptor (Homo sapiens), sequence (P03372 whole entry, looked up): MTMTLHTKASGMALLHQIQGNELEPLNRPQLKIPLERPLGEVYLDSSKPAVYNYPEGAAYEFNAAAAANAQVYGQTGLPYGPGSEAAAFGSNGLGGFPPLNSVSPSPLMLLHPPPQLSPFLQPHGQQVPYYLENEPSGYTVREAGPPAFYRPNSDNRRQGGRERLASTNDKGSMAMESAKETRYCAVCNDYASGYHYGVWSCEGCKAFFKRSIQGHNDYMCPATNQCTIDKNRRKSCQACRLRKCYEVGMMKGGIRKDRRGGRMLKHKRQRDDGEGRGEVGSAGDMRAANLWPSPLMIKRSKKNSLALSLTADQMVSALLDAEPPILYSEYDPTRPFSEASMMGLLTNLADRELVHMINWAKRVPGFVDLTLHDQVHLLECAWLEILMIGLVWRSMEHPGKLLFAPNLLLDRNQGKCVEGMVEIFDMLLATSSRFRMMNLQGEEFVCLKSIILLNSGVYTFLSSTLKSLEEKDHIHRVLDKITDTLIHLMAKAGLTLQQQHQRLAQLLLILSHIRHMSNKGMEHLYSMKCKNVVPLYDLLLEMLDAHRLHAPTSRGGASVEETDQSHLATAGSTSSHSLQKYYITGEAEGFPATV
Retinoic acid receptor RXR-alpha (Homo sapiens), sequence (P19793 whole entry, looked up): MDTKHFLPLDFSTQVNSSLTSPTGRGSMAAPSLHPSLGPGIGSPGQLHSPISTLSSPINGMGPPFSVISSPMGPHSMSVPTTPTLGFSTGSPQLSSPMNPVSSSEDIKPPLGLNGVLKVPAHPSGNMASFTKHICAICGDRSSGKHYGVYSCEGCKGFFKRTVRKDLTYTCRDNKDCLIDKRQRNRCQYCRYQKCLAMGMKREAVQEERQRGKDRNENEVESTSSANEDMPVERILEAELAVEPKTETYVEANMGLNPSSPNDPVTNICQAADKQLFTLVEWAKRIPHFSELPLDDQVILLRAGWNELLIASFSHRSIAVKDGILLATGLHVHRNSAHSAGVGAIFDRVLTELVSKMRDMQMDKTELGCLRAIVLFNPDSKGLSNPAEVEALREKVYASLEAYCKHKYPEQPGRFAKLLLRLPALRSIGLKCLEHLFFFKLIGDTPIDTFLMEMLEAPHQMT
Glucocorticoid receptor (Homo sapiens), sequence (P04150 whole entry, looked up): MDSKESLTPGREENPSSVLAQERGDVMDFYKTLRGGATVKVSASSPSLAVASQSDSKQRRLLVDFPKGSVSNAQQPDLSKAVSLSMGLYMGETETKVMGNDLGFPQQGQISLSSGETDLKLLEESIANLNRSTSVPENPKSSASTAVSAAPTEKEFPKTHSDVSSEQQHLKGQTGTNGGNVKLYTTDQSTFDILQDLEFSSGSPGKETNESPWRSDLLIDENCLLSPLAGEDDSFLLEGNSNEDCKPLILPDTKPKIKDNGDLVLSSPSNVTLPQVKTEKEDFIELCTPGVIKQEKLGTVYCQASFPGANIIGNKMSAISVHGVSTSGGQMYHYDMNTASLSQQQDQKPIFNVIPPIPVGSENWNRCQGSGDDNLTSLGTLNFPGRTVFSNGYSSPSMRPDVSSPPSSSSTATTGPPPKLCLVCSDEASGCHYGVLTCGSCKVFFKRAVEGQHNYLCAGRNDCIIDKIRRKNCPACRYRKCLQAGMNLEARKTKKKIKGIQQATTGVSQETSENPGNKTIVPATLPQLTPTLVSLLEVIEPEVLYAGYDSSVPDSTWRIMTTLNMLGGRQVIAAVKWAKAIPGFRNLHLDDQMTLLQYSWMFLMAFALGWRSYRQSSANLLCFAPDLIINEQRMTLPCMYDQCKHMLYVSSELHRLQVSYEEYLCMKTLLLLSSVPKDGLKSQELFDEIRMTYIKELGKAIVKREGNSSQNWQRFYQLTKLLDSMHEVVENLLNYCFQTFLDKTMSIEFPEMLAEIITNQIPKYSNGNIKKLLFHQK
Peroxisome proliferator-activated receptor delta (Homo sapiens), sequence (Q03181 whole entry, looked up): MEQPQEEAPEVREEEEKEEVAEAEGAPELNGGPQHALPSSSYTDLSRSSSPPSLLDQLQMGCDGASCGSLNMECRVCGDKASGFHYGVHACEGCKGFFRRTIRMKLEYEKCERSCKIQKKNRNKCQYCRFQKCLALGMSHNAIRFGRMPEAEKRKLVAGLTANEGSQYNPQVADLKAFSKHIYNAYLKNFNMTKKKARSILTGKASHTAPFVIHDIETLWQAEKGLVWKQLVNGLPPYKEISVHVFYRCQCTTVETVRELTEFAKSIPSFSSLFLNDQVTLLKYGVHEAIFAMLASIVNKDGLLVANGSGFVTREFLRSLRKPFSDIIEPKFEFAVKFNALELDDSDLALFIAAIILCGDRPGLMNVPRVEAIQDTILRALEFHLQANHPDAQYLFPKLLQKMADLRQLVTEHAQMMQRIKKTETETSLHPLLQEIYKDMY
Androgen receptor (Homo sapiens), sequence (P10275 whole entry, looked up): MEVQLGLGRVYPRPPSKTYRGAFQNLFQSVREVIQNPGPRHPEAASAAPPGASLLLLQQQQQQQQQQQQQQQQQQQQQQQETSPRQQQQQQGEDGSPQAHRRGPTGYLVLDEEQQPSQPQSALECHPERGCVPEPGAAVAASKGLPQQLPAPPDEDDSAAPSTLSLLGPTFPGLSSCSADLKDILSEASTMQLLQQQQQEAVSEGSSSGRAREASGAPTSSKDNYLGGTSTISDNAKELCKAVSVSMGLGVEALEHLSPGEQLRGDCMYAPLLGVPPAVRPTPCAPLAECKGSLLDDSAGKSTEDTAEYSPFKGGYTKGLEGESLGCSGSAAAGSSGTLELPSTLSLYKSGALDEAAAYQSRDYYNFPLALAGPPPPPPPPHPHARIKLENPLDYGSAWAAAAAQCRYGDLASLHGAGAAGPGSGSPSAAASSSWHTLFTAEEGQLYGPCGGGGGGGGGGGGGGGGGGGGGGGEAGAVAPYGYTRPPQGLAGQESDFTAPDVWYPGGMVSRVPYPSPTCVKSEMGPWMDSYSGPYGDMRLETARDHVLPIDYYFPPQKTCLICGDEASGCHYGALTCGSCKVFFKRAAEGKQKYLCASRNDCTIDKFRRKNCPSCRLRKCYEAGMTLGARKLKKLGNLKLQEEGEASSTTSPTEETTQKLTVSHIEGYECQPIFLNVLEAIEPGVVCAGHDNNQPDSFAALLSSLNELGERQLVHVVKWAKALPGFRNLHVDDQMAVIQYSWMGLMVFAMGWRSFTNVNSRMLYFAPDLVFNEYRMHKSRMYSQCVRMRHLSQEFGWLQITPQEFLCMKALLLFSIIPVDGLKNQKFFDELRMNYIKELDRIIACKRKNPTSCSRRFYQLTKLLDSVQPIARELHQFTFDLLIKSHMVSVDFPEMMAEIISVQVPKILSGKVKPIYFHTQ
Peroxisome proliferator-activated receptor gamma (Homo sapiens), sequence (P37231 whole entry, looked up): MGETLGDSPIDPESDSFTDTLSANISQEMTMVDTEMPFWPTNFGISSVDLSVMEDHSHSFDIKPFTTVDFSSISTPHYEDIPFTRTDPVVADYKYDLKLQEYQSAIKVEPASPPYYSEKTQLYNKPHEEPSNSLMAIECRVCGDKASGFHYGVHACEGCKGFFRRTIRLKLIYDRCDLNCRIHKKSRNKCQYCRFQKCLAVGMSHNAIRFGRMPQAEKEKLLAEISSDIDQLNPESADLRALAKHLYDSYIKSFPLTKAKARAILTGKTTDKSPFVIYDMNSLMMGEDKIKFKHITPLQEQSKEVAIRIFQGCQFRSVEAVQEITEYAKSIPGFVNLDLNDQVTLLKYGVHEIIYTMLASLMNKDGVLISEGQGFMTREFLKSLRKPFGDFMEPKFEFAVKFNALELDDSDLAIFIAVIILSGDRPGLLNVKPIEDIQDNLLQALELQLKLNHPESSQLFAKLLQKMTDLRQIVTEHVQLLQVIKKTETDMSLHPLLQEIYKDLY

COc1cc(C[C@H]2C(=O)OC[C@@H]2Cc2ccc(OC)c(OC)c2)ccc1O
outcome [1]: inactive

CC(=O)S[C@@H]1CC2=CC(=O)CC[C@]2(C)[C@H]2CC[C@@]3(C)[C@@H](CC[C@@]34CCC(=O)O4)[C@H]12
Potency [2]: inactive
activation [3]: -13.6% (inactive)
Potency [4]: 39.8 µM (active)
outcome [5]: inactive

C=Cc1ccccc1
outcome [6]: inactive
Potency [2]: inactive
max response [7]: -7.04% and -9%
outcome [8]: inactive
outcome [9]: inactive
Potency [4]: inactive
outcome [10]: inactive
outcome [11]: inactive
max response [12]: -4.91%
outcome [13]: inactive
max response [14]: -10.4% and -6.3%
max response [15]: 1.17% (inactive) and -1.22% (inactive)

CCCCCCCC/C=C\CCCCCCCC(=O)OC[C@@H](O)[C@H]1OC[C@H](O)[C@H]1O
Potency [2]: 2 µM (active)
Potency [16]: inactive
max response [7]: -7.22%
outcome [8]: inactive
outcome [9]: inactive
outcome [10]: inactive
outcome [11]: inactive
max response [12]: -2.66%
outcome [13]: inactive
outcome [5]: inactive
max response [14]: -8.17%
max response [15]: -13.5% (inactive)

O=C(O)CC(O)(CC(=O)O)C(=O)O
Potency [2]: inactive
Potency [16]: inactive
max response [7]: -9.3% and -1.59% and -15.8%
outcome [8]: inactive
outcome [9]: inactive
outcome [10]: inactive
outcome [11]: inactive
max response [12]: 2.81% and -9.62% and -10.5%
outcome [13]: inactive
outcome [5]: inactive
max response [14]: -2.45% and -5.52% and -2.31%
max response [15]: -0.99% (inactive) and 3.25% (inactive) and -0.625% (inactive)

CC(=O)C1=C(O)C=C2Oc3c(C(C)=O)c(O)c(C)c(O)c3[C@]2(C)C1=O
outcome [1]: inactive

O=S(=O)(c1ccccc1)N(CC(F)(F)F)c1ccc(C(O)(C(F)(F)F)C(F)(F)F)cc1
Potency [2]: inactive
Potency [17]: 44.7 µM (active)
activation [3]: 3.66% (inactive)
Potency [16]: 39.8 µM (active)
max response [7]: -29.6%
outcome [8]: inactive
max response [12]: -15.6%
outcome [13]: inactive
outcome [5]: inactive
max response [14]: -56.3%
Potency [15]: 12.6 µM (active)

Cc1ccc(OC[C@H](O)[C@H](C)NC(C)C)c2c1CCC2
outcome [1]: inactive

NCCCC(=O)O
Potency [18]: inactive
outcome [1]: inactive

CN(C)CCCn1cc(C2=C(c3c[nH]c4ccccc34)C(=O)NC2=O)c2ccccc21
outcome [1]: inactive

CCc1ccccc1OC[C@@H](O)CN[C@H]1CCCc2ccccc21
outcome [1]: inactive

CN[C@H]1CC[C@@H](c2ccc(Cl)c(Cl)c2)c2ccccc21
Potency [18]: 14.1 µM (active)

COC(C)=O
outcome [6]: inactive
Potency [2]: inactive
outcome [19]: inactive
activation [3]: -4.63% (inactive)
Potency [16]: inactive
max response [7]: 27.1%
outcome [8]: inactive
outcome [9]: inactive
max response [12]: -9.31%
outcome [13]: inactive
outcome [5]: inactive
max response [14]: -2.37%
max response [15]: 11.4% (inactive)

CN(C)Cc1ccccc1
activation [20]: -4.67% (inactive)
activation [3]: -2.09% (inactive)
Potency [16]: inactive
max response [7]: -30.1%
outcome [8]: inactive
outcome [9]: inactive
Potency [4]: inactive
outcome [10]: inactive
max response [12]: -2.82%
outcome [13]: inactive
outcome [5]: inactive
max response [14]: -2.86%
max response [15]: -1.44% (inactive)

CCCCCCCCCC(=O)O
activation [20]: -19.5% (inactive) and -1.38% (inactive)
Potency [17]: inactive
activation [3]: -0.446% (inactive)
Potency [16]: inactive
max response [7]: 24%
outcome [8]: inactive
outcome [10]: inactive
outcome [11]: inactive
max response [12]: 6.89% and 0.0203%
outcome [13]: inactive
outcome [5]: inactive
max response [14]: 6.37% and -10.5%
max response [15]: -2.15% (inactive) and -5.65% (inactive)

COc1ccc2[nH]c(=O)c3c(c2c1)OC(C)(C)C=C3
outcome [1]: inactive
